# Data: the supplement of paper PMC11732987, “Enantioselective OTUD7B fragment discovery through chemoproteomics screening and high-throughput optimisation” (Communications Chemistry, 2025)
# A number with no mark means an inactive call.
# Tests used:
# Assay in all cases: log2 ratio of Biotin-Ahx-Ub-VS probe labelling (fragment/DMSO); higher = less target engagement (more negative = stronger competition), active = hit call of the paper (q ≤ 0.05, log2 ratio ≤ -1)
# Conditions in all cases: compound concentration: 200 uM; treatment time: 3 h
# UniProt O00507 = biological target: UniProt O00507
# UniProt O00507, sequence (O00507 whole entry, the tested form may be a part): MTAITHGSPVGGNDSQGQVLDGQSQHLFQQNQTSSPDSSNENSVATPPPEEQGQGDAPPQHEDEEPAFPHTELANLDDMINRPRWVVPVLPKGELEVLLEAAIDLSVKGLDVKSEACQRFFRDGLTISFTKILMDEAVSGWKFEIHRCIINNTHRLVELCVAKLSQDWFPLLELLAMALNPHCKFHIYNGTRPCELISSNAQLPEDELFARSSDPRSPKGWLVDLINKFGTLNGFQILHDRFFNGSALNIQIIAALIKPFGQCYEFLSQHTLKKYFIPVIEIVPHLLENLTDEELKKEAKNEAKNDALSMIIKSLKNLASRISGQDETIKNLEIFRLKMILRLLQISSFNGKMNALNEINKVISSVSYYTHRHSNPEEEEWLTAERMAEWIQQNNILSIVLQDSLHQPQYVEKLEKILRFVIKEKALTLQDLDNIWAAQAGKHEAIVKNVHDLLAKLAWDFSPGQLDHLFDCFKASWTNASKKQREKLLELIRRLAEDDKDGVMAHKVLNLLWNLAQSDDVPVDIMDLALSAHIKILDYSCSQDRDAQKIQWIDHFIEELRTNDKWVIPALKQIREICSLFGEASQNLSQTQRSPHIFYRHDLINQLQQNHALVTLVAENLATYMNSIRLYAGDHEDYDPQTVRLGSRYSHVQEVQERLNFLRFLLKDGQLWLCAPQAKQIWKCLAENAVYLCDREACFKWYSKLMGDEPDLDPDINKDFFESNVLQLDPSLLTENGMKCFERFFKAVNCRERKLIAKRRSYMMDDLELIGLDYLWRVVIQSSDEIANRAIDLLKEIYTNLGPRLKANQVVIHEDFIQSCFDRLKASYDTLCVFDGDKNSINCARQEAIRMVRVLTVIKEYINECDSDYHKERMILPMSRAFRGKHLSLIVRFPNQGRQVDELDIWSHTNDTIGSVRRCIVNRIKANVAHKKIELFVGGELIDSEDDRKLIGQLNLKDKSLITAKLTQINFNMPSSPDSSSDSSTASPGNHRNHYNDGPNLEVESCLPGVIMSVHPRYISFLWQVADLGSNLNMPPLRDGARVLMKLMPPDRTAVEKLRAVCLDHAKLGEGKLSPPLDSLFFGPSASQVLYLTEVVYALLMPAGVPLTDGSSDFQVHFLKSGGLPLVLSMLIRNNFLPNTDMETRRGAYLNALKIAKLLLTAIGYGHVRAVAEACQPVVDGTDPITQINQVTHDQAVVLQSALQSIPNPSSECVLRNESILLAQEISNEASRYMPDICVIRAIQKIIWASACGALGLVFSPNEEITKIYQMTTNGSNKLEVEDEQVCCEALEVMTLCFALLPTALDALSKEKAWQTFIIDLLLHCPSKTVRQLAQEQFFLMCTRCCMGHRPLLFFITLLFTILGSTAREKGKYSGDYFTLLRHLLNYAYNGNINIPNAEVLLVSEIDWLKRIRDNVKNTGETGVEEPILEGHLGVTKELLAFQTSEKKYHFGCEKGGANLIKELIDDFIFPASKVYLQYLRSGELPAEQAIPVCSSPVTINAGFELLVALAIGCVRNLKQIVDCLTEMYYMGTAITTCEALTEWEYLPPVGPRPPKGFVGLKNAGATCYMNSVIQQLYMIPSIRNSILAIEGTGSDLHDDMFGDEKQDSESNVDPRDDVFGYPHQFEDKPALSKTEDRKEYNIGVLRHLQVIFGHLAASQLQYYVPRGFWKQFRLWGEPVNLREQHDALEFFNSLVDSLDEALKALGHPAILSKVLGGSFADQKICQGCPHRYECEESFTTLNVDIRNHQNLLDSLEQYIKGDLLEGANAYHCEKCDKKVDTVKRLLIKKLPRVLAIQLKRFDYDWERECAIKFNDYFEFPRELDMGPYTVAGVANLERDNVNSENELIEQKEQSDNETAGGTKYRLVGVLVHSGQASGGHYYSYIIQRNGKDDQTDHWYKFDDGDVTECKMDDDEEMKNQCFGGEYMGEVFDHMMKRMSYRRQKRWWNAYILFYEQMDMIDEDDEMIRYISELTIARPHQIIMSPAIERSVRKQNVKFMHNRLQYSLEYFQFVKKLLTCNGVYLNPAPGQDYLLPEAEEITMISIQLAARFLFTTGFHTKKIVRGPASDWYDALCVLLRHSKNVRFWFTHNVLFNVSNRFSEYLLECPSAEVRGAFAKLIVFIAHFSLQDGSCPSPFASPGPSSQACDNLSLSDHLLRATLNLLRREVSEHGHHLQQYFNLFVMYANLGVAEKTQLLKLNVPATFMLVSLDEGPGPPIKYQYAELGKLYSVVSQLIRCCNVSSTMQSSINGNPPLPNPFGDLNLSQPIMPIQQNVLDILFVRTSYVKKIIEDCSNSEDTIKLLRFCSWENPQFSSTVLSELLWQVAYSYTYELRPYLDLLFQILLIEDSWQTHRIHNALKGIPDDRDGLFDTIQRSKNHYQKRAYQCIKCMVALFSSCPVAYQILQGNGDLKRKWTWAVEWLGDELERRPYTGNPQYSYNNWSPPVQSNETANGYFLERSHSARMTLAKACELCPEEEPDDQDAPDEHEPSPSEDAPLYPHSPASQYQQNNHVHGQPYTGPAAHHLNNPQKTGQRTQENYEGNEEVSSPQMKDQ
# In short: (§1)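 HEK293T lysate (495 µg per sample, in Tris/CHAPS/IGEPAL buffer with protease inhibitors) was exposed in triplicate for 3 h to fragment at 200 µM or to vehicle, then to Biotin-Ahx-Ub-VS at 0.5 µM final for 1 h. Labelled DUBs were enriched on NeutrAvidin, digested with LysC and trypsin, and analysed by diaPASEF LC-MS/MS. Spectronaut label-free quantities were normalised to the global median, and values are average log2 ratios of fragment over vehicle from an unpaired t-test. Only proteins with ≥2 unique peptides were used.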
# UniProt P51784 = biological target: UniProt P51784
# UniProt P51784, sequence (P51784 whole entry): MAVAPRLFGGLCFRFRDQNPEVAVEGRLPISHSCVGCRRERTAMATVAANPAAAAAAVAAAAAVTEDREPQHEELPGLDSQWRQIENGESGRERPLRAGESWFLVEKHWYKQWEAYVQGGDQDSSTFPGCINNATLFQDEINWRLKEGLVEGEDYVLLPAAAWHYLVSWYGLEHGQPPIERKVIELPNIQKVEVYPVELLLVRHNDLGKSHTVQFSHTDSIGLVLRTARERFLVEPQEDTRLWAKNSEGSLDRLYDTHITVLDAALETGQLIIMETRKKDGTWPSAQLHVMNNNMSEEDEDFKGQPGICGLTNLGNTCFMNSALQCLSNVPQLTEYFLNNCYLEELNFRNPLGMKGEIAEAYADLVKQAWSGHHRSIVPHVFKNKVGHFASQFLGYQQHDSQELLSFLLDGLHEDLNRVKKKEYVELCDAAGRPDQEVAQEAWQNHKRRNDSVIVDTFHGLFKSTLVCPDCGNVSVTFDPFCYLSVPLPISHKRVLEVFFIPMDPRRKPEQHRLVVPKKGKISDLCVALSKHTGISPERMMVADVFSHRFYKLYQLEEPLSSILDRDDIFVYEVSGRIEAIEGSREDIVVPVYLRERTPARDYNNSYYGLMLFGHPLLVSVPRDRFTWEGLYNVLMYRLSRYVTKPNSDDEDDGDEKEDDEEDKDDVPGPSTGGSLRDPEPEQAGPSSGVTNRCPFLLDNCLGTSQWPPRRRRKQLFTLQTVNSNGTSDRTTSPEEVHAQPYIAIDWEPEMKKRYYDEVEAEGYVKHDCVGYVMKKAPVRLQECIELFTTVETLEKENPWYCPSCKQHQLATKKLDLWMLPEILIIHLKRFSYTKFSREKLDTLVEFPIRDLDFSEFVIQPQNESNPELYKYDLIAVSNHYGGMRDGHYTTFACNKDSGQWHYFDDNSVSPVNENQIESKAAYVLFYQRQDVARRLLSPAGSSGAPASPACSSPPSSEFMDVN
# In short: as §1
# UniProt Q5T2D3 = biological target: T1, UniProt Q5T2D3
# T1 sequence (whole entry): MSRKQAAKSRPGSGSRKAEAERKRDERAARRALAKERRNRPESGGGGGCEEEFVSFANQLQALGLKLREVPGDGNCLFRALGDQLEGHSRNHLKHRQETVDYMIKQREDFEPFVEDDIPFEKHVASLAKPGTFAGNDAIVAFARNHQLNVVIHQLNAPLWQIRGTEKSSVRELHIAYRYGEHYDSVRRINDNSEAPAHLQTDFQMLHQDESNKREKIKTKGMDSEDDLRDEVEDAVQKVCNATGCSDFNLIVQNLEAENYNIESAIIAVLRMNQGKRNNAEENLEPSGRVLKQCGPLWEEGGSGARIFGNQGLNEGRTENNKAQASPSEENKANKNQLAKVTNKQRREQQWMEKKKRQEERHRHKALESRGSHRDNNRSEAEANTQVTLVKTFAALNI
# In short: as §1
# UniProt Q8TE49 = biological target: T2, UniProt Q8TE49
# T2 sequence (whole entry): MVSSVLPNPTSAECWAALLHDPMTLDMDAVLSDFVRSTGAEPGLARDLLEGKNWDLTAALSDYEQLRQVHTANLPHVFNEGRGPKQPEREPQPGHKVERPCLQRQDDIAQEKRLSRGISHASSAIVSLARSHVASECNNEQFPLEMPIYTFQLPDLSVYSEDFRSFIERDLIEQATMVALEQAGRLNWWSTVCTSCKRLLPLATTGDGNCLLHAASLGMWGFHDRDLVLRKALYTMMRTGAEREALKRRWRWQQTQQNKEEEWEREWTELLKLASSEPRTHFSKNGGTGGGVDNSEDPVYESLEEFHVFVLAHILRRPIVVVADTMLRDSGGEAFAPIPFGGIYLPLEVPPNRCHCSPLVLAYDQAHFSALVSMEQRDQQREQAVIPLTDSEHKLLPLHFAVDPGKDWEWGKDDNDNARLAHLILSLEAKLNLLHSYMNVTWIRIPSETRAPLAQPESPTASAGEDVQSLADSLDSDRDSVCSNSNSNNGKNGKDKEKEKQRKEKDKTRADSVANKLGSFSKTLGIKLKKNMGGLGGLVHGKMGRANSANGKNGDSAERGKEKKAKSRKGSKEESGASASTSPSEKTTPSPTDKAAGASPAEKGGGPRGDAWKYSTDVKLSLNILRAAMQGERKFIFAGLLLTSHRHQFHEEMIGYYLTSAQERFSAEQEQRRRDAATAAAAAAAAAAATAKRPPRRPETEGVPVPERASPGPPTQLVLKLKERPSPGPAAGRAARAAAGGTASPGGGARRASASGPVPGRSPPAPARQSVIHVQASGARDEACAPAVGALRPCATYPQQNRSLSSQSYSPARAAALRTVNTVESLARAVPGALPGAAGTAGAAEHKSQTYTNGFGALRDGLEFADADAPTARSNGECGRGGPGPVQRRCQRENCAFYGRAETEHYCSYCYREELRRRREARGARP
# In short: as §1
# UniProt Q9P2H5 = biological target: T3, UniProt Q9P2H5
# T3 sequence (whole entry): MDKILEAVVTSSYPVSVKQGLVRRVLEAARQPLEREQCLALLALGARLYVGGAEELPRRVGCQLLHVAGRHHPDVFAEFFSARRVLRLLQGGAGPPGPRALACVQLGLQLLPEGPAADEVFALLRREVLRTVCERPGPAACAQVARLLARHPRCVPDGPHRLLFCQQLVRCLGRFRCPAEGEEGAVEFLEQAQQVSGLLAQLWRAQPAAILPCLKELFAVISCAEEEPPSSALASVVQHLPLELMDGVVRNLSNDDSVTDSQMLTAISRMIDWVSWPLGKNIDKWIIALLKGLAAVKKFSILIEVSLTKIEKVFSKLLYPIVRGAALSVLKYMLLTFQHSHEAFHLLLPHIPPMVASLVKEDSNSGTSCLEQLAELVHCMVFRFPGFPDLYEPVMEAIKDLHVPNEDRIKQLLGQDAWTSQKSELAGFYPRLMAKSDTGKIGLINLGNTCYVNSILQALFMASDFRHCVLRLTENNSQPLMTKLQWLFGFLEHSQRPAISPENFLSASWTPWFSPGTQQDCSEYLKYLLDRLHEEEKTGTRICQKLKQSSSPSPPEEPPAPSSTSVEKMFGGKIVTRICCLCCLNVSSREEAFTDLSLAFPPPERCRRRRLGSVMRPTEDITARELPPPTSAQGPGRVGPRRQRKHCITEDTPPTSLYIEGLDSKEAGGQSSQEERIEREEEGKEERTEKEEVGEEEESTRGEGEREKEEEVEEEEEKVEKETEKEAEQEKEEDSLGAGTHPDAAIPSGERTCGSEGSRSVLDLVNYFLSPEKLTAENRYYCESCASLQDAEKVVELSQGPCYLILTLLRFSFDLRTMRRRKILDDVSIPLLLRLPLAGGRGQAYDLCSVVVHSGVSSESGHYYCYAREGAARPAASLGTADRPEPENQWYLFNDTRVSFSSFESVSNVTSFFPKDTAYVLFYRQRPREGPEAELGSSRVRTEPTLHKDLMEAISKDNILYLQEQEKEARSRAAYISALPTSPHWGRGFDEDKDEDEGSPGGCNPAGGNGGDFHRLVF
# In short: as §1
# UniProt Q9UGI0 = biological target: T4, UniProt Q9UGI0
# T4 sequence (whole entry): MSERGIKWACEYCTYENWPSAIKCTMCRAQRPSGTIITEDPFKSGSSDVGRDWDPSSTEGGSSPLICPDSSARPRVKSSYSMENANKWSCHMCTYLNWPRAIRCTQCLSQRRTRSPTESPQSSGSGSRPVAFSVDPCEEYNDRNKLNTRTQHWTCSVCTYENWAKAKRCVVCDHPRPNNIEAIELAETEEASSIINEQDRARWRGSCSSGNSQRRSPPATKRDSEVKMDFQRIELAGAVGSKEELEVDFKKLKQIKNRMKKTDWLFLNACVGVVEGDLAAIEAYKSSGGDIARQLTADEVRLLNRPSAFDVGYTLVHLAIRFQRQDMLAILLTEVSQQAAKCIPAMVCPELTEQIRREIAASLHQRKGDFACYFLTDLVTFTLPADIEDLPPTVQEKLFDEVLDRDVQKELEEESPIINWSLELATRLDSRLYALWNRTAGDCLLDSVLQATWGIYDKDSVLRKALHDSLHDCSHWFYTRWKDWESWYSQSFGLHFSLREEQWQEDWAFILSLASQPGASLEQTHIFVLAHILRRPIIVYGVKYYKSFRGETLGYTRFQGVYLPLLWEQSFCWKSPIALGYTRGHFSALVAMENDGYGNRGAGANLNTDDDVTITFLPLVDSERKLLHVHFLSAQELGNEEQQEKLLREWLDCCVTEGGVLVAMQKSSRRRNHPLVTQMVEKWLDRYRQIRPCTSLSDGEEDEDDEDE
# In short: as §1
# YOD1 = biological target: T5, YOD1 (UniProt Q5VVQ6)
# T5 sequence (whole entry): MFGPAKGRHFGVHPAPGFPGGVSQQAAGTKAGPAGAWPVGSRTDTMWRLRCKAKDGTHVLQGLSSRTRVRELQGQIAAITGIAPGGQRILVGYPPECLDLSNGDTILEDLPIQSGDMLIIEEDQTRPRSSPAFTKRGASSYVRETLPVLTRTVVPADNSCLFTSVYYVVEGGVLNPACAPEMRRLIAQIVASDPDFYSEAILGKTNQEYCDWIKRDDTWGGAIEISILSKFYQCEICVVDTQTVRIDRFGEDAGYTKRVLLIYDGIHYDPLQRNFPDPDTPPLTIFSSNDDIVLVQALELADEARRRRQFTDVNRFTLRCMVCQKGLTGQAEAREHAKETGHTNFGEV
# In short: as §1
SMILES,log2 ratio of Biotin-Ahx-Ub-VS probe labelling (UniProt O00507),log2 ratio of Biotin-Ahx-Ub-VS probe labelling (UniProt P51784),log2 ratio of Biotin-Ahx-Ub-VS probe labelling (UniProt Q5T2D3),log2 ratio of Biotin-Ahx-Ub-VS probe labelling (UniProt Q8TE49),log2 ratio of Biotin-Ahx-Ub-VS probe labelling (UniProt Q9P2H5),log2 ratio of Biotin-Ahx-Ub-VS probe labelling (UniProt Q9UGI0),log2 ratio of Biotin-Ahx-Ub-VS probe labelling (YOD1)
Cl.Cn1cnc2cc(CNC(=O)CCl)ccc21,0.245,-0.209,-0.0728,-0.354,-0.126,-0.308,0.0476
Cl.O=C(CCl)N1CC(c2ccc(Br)cn2)C1,-0.573,-0.0636,-0.282,-0.974,-0.175,-0.897,-0.229
O=C(CCl)Nc1ccc(F)cc1Cl,-0.442,-0.238,-0.425,-1.35,-0.211,-1.18 (active),-0.759
Cl.O=C(CCl)NC1(c2ncccn2)CCC1,-0.0196,0.0134,-0.0112,0.0256,-0.0207,-0.201,0.161
NC(=O)C1CCCN(C(=O)CCl)C1 (stereo not drawn),-0.185,-0.0378,0.103,0.0487,-0.0803,-0.698,0.00724
CN(C)C(=O)c1ccc(NC(=O)CCl)cc1,0.0581,-0.0219,0.0298,0.182,0.102,-0.97,0.0572
O=C(CCl)N1CCC2(CCC(O)CC2)CC1,0.0905,0.0738,-0.238,-0.64,-0.118,-0.316,0.0256
CN(C)C(=O)c1ccc(CNC(=O)CCl)cc1,0.565,0.0173,-0.167,-0.516,-0.0353,-0.474,0.0763
Cc1noc(N2CCN(C(=O)CCl)CC2)n1.Cl,0.416,0.139,-0.466,-0.674,-0.642,-0.369,0.313
Cl.O=C(CCl)N1CCn2cncc2C1,-0.138,-0.251,-0.246,-0.433,-0.128,-0.182,-0.133
Cc1n[nH]c(=O)c2c(NC(=O)CCl)oc(C)c12,0.347,0.0686,-0.674,-0.575,-0.144,0.264,0.238
Cc1cc(NC(=O)CCl)n(-c2ccccc2)n1,0.159,-0.0134,0.000838,-0.548,-0.36,-0.672,0.179
CS(=O)(=O)c1ccc(NC(=O)CCl)cc1,-0.0176,-0.0206,-0.139,-0.443,-0.192,-0.87,0.0991
O=C(CCl)NCC1(c2ccccc2)CC1,0.153,0.117,-0.0752,-0.408,-0.071,-1.08 (active),0.0857
O=C(CCl)NC(Cn1ccccc1=O)c1ccccc1 (stereo not drawn),0.0241,0.0376,0.0727,-0.0581,0.148,-0.146,0.00589
O=C(CCl)NC1CCN(C(=O)C2CCCCC2)CC1,-0.257,0.122,0.0478,-0.283,0.125,-0.0541,-0.0714
CCC(NC(=O)CCl)c1ccc(Cl)cc1 (stereo not drawn),0.32,0.0791,-0.182,-0.735,-0.319,-0.279,0.188
O=C(CCl)N1CCN(c2nc3ccccc3o2)CC1,-0.666,-0.255,-0.0854,-0.515,-0.57,-0.691,-0.434
O=C(CCl)Nc1nc(-c2cccs2)cs1,-0.168,0.104,-0.239,-0.68,-0.138,-2.34 (active),0.237
